KCNQ2 pot: potentiators of rat KCNQ2 potassium channel; actives 0.54% (n = 310,000); O88943; AID 2239; CHO-K1 KCNQ2, FluxOR thallium flux fluorescence; active compounds read high; B-score at 10 µM;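 active = fluorescence ratio B-score at least 3 SD of library B-scores, with initial fluorescence B-score within 3 of them, cut at about 5.3 in these data; same plate scores as AID 2156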;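 note: B-score of peak minus minimum over baseline fluorescence ratio after K+ and Tl+ stimulus; positive B-score means potentiation of KCNQ2 with more thallium influx and brighter signal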
KCNQ2 block: KCNQ2 (rat) channel inhibition; O88943; CHO-K1 KCNQ2, FluxOR thallium flux, 20 min; active compounds read low; B-score at 10 µM; actives 1.1% (n = 310,000); AID 2156;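 active = fluorescence ratio B-score at most minus 3 library SDs, with starting brightness B-score within 2 library SDs, cut at about -5.5 in these data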
Kir21 confirm: confirmation of mouse Kir2.1 potassium channel inhibitors | shares compounds with KCNQ2 pot | Kir2.1-expressing cells, FluxOR thallium flux fluorescence; active compounds read low | Tl flux remaining, % of negative control (active compounds read low), % at 10 µM | actives 41% (n = 2,300) | AID 2032;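 active = Primary-screen hit whose thallium flux fell at least 3 control SD below untreated wells in both duplicates, with normal baseline fluorescence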;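 note: 0% = blank wells without stimulus and 100% = stimulated no-compound controls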
HEK293 Tl flux: parental HEK293 activity in Kir2.1 inhibitor counter-screen; shares compounds with KCNQ2 pot; parental HEK293 cells, FluxOR thallium flux fluorescence; 0% = unstimulated blank wells; FluxOR signal as % of negative control (100 = no effect), % at 10 µM; actives 19% (n = 2,300); AID 2105;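 active = dye signal at least 3 control SD above or below untreated wells in both duplicates, raw fluorescence within 3, either direction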;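 note: percent is based on the flux ratio of peak minus minimum fluorescence over baseline F0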
CHO-K1 ctr: alters thallium flux in parental CHO-K1 cells, KCNQ2 counter-screen | shares compounds with KCNQ2 pot | FluxOR thallium flux fluorescence; zero = vehicle mean+3SD, 100% = vehicle-minus-blank window | activity increase over 3SD of controls, % at 10 µM | actives 43% (n = 1,200) | AID 2282;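 active = signal rise of at least 3 SD above the untreated control mean, in both duplicate wells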;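 note: counter screen of KCNQ2 potentiator hits so any rise reflects channel-independent effects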
KCNQ1 sel pot: tests whether KCNQ2 potentiators also act on human KCNQ1. shares compounds with KCNQ2 pot. activation over 3SD threshold, % at 10 µM. actives 28% (n = 1,200). CHO KCNQ1 stable, FluxOR thallium flux fluorescence; beyond 3SD, as % of vehicle-control signal;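 active = fluorescence ratio rise of at least 3 SD of vehicle wells above their mean, in both replicate wells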;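 note: 0% = vehicle mean plus 3 SD and 100% = vehicle minus unstimulated blank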
Target sequence (P51787 whole entry, looked up): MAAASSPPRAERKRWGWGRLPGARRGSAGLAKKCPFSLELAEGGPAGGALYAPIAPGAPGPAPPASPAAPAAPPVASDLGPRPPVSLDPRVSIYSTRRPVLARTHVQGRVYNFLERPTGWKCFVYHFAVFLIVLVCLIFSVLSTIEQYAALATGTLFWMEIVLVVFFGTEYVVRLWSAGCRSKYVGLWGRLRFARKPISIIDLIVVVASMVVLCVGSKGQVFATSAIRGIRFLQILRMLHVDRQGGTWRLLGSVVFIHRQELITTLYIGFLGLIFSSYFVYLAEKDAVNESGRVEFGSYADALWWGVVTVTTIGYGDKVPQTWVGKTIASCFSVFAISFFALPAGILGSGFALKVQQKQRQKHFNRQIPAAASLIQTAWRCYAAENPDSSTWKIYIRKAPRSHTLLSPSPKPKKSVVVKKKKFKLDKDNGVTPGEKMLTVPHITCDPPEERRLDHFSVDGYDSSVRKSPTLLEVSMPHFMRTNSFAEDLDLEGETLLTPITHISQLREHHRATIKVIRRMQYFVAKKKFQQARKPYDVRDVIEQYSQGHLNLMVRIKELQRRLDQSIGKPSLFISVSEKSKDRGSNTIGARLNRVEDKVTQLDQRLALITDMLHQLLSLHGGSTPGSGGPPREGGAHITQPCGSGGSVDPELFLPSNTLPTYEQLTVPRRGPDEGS
KCNQ2 pot confirm: confirmation of rat KCNQ2 potassium channel potentiators. CHO-KCNQ2 cells, FluxOR thallium flux fluorescence. potentiation, less the hit threshold, % at 10 µM. shares compounds with KCNQ2 pot. actives 68% (n = 1,200);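 active = fluorescence ratio rising 3 SD or more over the vehicle control mean in both replicates, plus primary screen hit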;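 note: peak minus minimum thallium fluorescence divided by baseline after K/Tl stimulus; 0% = vehicle mean plus 3 SD and 100% = vehicle minus unstimulated blank difference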
Kir21 spec: mouse Kir2.1 off-target activity of KCNQ2 potentiators | actives 2% (n = 1,200) | shares compounds with KCNQ2 pot | HEK293 Kir2.1, FluxOR thallium flux fluorescence | activity over 3SD threshold, % at 10 µM;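 active = fluorescence ratio rise of at least 3 SD above the vehicle-control mean, seen in both replicates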;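 note: 0% = vehicle mean plus 3 SD and 100% = vehicle minus no-stimulus blank window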
KCNQ2 W236L MoA: potentiates the retigabine-insensitive rat KCNQ2 W236L mutant channel. shares compounds with KCNQ2 pot. CHO KCNQ2-W236L, automated patch clamp current. current increase over 3SD of negative controls (%), active compounds read high, % at 25 µM. actives 10% (n = 940). AID 2558;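 active = current increase at least 3 SD of the untreated controls above them in both duplicate recordings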
Active calls of the source: *; i = inactive; . = no result shown. A selection: hits, their analogues and other compounds. The true share with any hit is near 1.6%.

SMILES	KCNQ2 pot	KCNQ2 block	Kir21 confirm	HEK293 Tl flux	others
CCc1nnc(NC(=O)c2nc(S(=O)(=O)Cc3ccccc3)ncc2Cl)s1	12*	i	i	i	CHO-K1 ctr=97*;KCNQ1 sel pot=-19;KCNQ2 pot confirm=87*;Kir21 spec=-44;KCNQ2 W236L MoA=70%*
Cc1ccc2nc(NC(=S)NC(=O)c3ccco3)sc2c1	12*	i	i	228%*
Cc1c(OCC(=O)N[C@@H](Cc2ccccc2)C(=O)O)ccc2c1oc(=O)c1ccccc12	.	i	.	.
O=S(=O)(Cc1ccccc1Cl)NCCc1ccc(F)cc1	.	i	.	.
CCOc1ccc(S(=O)(=O)N2CCC(C(=O)N3CCCC3)CC2)cc1C	0.3	i	.	.
Cc1ccc(/C=C/C(=O)N2CCN(c3ccc(F)cc3)CC2)o1	.	i	.	.
CCOC(=O)Cn1c2c(c(=N)c3ccccc31)CCC2	0.87	i	.	.
COc1ccc(C(=O)N2CCCC(CNC(=O)c3ccccc3Cl)C2)o1 (centres undefined)	.	i	.	.
CCCCOc1c(Br)cc(/C=N/O)cc1OCC	.	i	74%*	i
COc1ccc(OS(=O)(=O)c2c(C)noc2C)cc1	.	i	.	.
O=C(NC(=S)Nc1nc(-c2ccc([N+](=O)[O-])cc2)cs1)c1ccco1	10*	i	i	168%*	CHO-K1 ctr=-7;KCNQ1 sel pot=44*;KCNQ2 pot confirm=-7;Kir21 spec=-27
CS(=O)(=O)N1CCN(C(=O)Nc2ccccc2)CC1	0.31	i	.	.
COc1ccc(CCN2C(=NC(=O)C(C)C)SC3CS(=O)(=O)CC32)cc1 (centres undefined)	.	i	.	.
CN(C)CC/C=C1/c2ccc(F)cc2Sc2ccc(Cl)cc21	-5.8	-5.8*	i	i
O=C1CC(=O)N(CCNc2ncc(C(F)(F)F)cc2Cl)C(=O)N1	1.7	i	.	.
Cc1ccc(C(=O)N2CCNC(=O)C2CC(=O)Nc2ccccc2)cc1 (centres undefined)	.	i	.	.
O=C(CSc1cn(CCNC(=O)c2ccccc2F)c2ccccc12)NCC1CCCO1 (centres undefined)	0.75	i	.	.
CSCCC(NC(=O)c1ccc(Cl)cc1Cl)C(=O)OCC(N)=O (centres undefined)	.	i	.	.
O=C(Nc1cc(Cl)ccc1N1CCCCC1)c1cccs1	.	i	.	.
COc1cc(Cl)cc2c1Sc1ccccc1/C2=C/CCN(C)C	-7	-7*	36%*	i
Cc1ccccc1CSc1nnc(-c2ccco2)n1Cc1ccco1	.	i	50%*	i
CC(NCCCOc1cccc2ccccc12)c1ccccc1 (centres undefined)	.	i	14%*	i
C=CCc1ccc(OCCCNCc2ccccc2)c(OC)c1	3.3	i	42%*	i
COc1ccc(NC(=O)CC2CCCC2)cc1OC	.	i	.	.
COC(=O)C(CC(=O)c1ccc(Br)cc1)n1cccn1 (centres undefined)	.	i	.	.
SMILES	KCNQ2 pot	KCNQ2 block	Kir21 confirm	HEK293 Tl flux	others
CCOc1ccc(N=Nc2ccc(O)c3ncccc23)cc1	23*	i	i	i	CHO-K1 ctr=13*;KCNQ1 sel pot=12*;KCNQ2 pot confirm=-20;Kir21 spec=-21
COc1ccccc1NC(=O)N1C2CCCC1CC(NC(=O)c1ccccc1)C2 (centres undefined)	0.53	i	.	.
Cc1csc(NC(=O)c2ccc(COc3ccccc3)o2)n1	.	i	.	.
COc1ccc(-c2cc(C(F)F)n3ncc(C(=O)N4CCc5ccccc5C4)c3n2)cc1	.	i	.	.
COc1ccc(NC(=O)CNc2ccc(C#N)cc2)cc1	.	i	.	.
O=C(Nc1ccccc1Br)c1ccccc1-c1ccccc1	.	i	.	.
CCN1C(=O)C(CC(=O)Nc2ccc(F)cc2)N(CCCN2CCN(c3ccc(F)cc3)CC2)C1=S (centres undefined)	.	i	.	.
COc1ccc(C(CNC(=O)C(CC(C)C)NS(=O)(=O)c2ccc(C)cc2)N2CCOCC2)cc1 (centres undefined)	0.56	i	.	.
COCCCn1c2nc3ccccc3nc2c2c(=O)n(CC3CCCO3)cnc21 (centres undefined)	0.02	i	.	.
O=C(NC(=S)Nc1ccccc1)c1ccc(Br)o1	8.2*	i	i	162%*	CHO-K1 ctr=130*;KCNQ1 sel pot=-19;KCNQ2 pot confirm=35*;Kir21 spec=-24;KCNQ2 W236L MoA=i
COCc1ccc(C(=O)N2CCCCC2C(=O)Nc2ccc(-n3nc(C)cc3C)cc2)o1 (centres undefined)	1.6	i	.	.
Cc1sc2nc(-c3ccncc3)[nH]c(=O)c2c1-c1ccccc1	0.02	i	.	.
CCc1nc(C)cn1S(=O)(=O)c1cc(Br)ccc1OC	1	i	24%*	i
Cc1onc(-c2ccccc2)c1CNS(=O)(=O)c1cccc(Cl)c1	0.47	i	58%*	i
O=C(COC(=O)C1CC(=O)N(Cc2ccco2)C1)c1ccc(OC(=O)c2ccccc2)cc1 (centres undefined)	0.01	i	i	i
CN(C)C1CCN(C(=O)c2cccc(OC3CCN(S(=O)(=O)N(C)C)CC3)c2)C1 (centres undefined)	.	i	.	.
CCOC(=O)C1CCCc2c1[nH]c1c(C(N)=O)cccc21 (centres undefined)	9.7*	i	i	i	CHO-K1 ctr=3.7*;KCNQ1 sel pot=-15;KCNQ2 pot confirm=34*;Kir21 spec=-48;KCNQ2 W236L MoA=i
COc1cc(NC(=O)c2ccccc2)c(OC)cc1Cl	.	i	.	.
CCOC(=O)C1CCN(C(=O)CCn2c(=O)c3cccn3c3cccnc32)CC1	2.1	i	.	.
Cc1cc(C(=O)OCC(=O)Nc2ccc(F)cc2)c(C)o1	5.7*	i	i	i	CHO-K1 ctr=74*;KCNQ1 sel pot=-10;KCNQ2 pot confirm=-3;Kir21 spec=-34;KCNQ2 W236L MoA=i
CCC(=O)NC(C)C(c1cccs1)N1CCN(c2ccccc2)CC1 (centres undefined)	0.03	i	.	.
COc1ccccc1NC(=S)NCCSc1ccc(Cl)cc1	.	i	.	.
CCc1ccc(Nc2n[n+](-c3ccccc3)c(/C=C/c3ccccc3)s2)cc1	.	i	74%*	i
CCOC(=O)N1CCN(Cc2nc3cc(NC(=O)c4cccs4)ccc3n2CC)CC1	.	i	.	.
COc1ccccc1CCNC(=O)C(=O)NCC1OCCN1S(=O)(=O)c1ccc(OC)c(OC)c1 (centres undefined)	.	i	.	.
Cc1sc2nc(SCC(=O)NCc3ccco3)n(C)c(=O)c2c1C	.	i	.	.
CCC(C)(C)n1nnnc1C(C(C)C)N(Cc1cccnc1)Cc1ccco1 (centres undefined)	.	i	.	.
Cc1nn(C)c(C(=O)NNC(=S)Nc2ccc(F)cc2)c1[N+](=O)[O-]	.	i	.	.
OC1CCN(c2c3c(nc4cc(-c5cccc(F)c5)nn24)CCCC3)CC1	.	i	.	.
